Test results published in the supplement of paper PMC9023506.
Counter-ions that a name gives are not always drawn.

The molecules below were run on Danio rerio larvae (5 dpf) (assay: activity during period 15 (no stimuli), difference vs DMSO (percentage points (treated minus DMSO)); higher = more of the behaviour than the DMSO vehicle control). Conditions: 10 µM; exposure time: 3 h pre-incubation + 3 h imaging.
Procedure: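 5-dpf wild-type zebrafish larvae were imaged in 96-well plates. They were treated with 190 Tocris FDA-approved drugs at 10 µM (1 µl/ml DMSO) for 3 h before and 3 h during imaging at 28.5 °C, 48 larvae per drug. Automated image analysis gave % time moving and optomotor responses. Values are drug group mean minus DMSO vehicle mean (n=844), in percentage points, for 10 behaviours.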

Row | Compound | activity during period 15
1 | C=C1C[C@@H]2[C@H](CC[C@]3(C)C(=O)CC[C@@H]23)[C@@]2(C)C=CC(=O)C=C12 [Exemestane] | -15.7
2 | CC[C@@H](C(N)=O)N1CCCC1=O [Levetiracetam] | 4.21
3 | N[C@@H]1C[C@H]1c1ccccc1 [Tranylcypromine hydrochloride] | -10.3
4 | COc1ccc(C(CN(C)C)C2(O)CCCCC2)cc1 (configuration not stated) [Venlafaxine hydrochloride] | -20.4
5 | O=c1[nH]c2ccccc2n1C1CCN(CCCC(c2ccc(F)cc2)c2ccc(F)cc2)CC1 [Pimozide] | -8.89
6 | COc1cc2c(cc1OC)C1CC(=O)C(CC(C)C)CN1CC2 (configuration not stated) [Tetrabenazine] | 3.06
7 | C=CCN1C[C@H](C(=O)N(CCCN(C)C)C(=O)NCC)C[C@@H]2c3cccc4[nH]cc(c34)C[C@H]21 [Cabergoline] | -8.5
8 | Cc1cccc([C@H](C)c2c[nH]cn2)c1C [Dexmedetomidine hydrochloride] | -35.2
9 | CN1C[C@H](C(=O)N[C@]2(C)O[C@@]3(O)[C@@H]4CCCN4C(=O)[C@H](Cc4ccccc4)N3C2=O)C[C@@H]2c3cccc4[nH]cc(c34)C[C@H]21 [Dihydroergotamine mesylate] | 1.37
10 | CC(C)C[C@H]1C(=O)N2CCC[C@H]2[C@]2(O)O[C@](NC(=O)[C@@H]3C=C4c5cccc6[nH]c(Br)c(c56)C[C@H]4N(C)C3)(C(C)C)C(=O)N12 [Bromocriptine mesylate] | 3.6
11 | CC(O)(CS(=O)(=O)c1ccc(F)cc1)C(=O)Nc1ccc(C#N)c(C(F)(F)F)c1 (configuration not stated) [Bicalutamide] | 5.81
12 | CCN(C)C(=O)Oc1cccc([C@H](C)N(C)C)c1 [Rivastigmine tartrate] | -7.13
